69 sequences from PubChem BioAssay AID1508600 (Functional Genomics Laboratory (NCATS/FGL), 2020) can be followed below.

Out of some 53,000 sequences screened, about 3,700 (7%) were called active. Shown is part of a subset that was picked to be rich in actives. Unmarked numbers belong to inactive results.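 Rule for the calls: active = gene knockdowns whose robust z-score for IL-1 alpha signal is at least 2 or at most -2, so actives lie on both sides; inactive = the rest.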

This experiment is described as follows: Components of the Cytosolic LPS Sensing Pathway: Gene Identification via Genome-wide siRNA Screen.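 Note: robust z of the log signal after scaling to non-targeting control siRNA wells of the plate.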 The following applies: RAW264.7 macrophages, IL-1a HTRF, actives lie on both sides, screened at 100 nM (by protocol), cells primed 5 h with Pam3CSK4 first. In outline: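 Supernatant IL-1a by HTRF from RAW264.7 cells primed with Pam3CSK4 (5 hours) and transfected with LipidA (24 hour) after 48h siRNA knockdown at 100 nM; cell viability checked with CellTiter-Glo.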
In general terms: Time-resolved FRET reads energy transfer from a long-lived donor to a nearby acceptor.
In the case of GCCUGACGAAGGUUUCUAUTT against Neo1, the z-score is -0.114.
With CCCAGCAGGCCAUAUUAGUTT against Cks1b, the z-score was 0.377.
As for GGUUUAAUGUUAUAUACGGTT against Olfr606, the z-score was 2.43 (active).
To CCCUAGAUGGCCGAAAUAUTT against Dazap1 belongs -1.47; to GGACACAGCAAGGAAGAAATT against Mad2l1bp, 0.335.
GGAGUUUGUAUCAAACUUATT against Zcchc8: the z-score is 0.0121.
On to GAUCAGAUGUUUGGGACUUTT against Olfr512, for which the z-score is 2.25 (active).
On to GGCAUGUUGAUGGGAAUUUTT against Srp9, for which the z-score was 0.536.
In the case of UGUAACCAUGGUUACCGUGTT against Olfr1513, the z-score is 0.311.
On to GGGCAGACCUAAUAGCUUATT against Cycs, for which the z-score is 0.707.
To GGCACAAUUAGCUAAGAAUTT against Abi3bp belongs -1.87; to GGGUUUCAUUAAAUUUCCUTT against Cyp2g1, -2.06 (active).
On to GCUUCGACAUUGUUAGUUATT against Ammecr1, for which the z-score was 0.322.
As to GGGUGUACAGAGGAUCCGATT against Atp2a3, the z-score is 0.187.
For the sequence GGCCAAAGCUGAUAUGACATT against Ankef1, the z-score was 2.23 (active).
For the sequence AAUCUUUUCGUGAAGGCACTT against Zfp948, the z-score is 0.84.
Regarding GGCCAAAUGGAAUAAGAAGTT against Wdr59, the z-score is 0.774.
For the sequence GGAGGGUCGGCUUAUAAUUTT against Adam6b, the z-score is 2.16 (active).
As for CGAUCACCAUGAUGAAUUCTT against Bex3, the z-score was -0.128.
Next, GGAGUCUGCUGGUUUAGUGTT against Fmc1: 0.0551; GCCAUAUAAUUUGACAGAGTT against Tarm1: -0.0405; GGAUAUGAACAAUAGCAUATT against Kcna1: 2.2 (active).
With GCCCUGGCAUGCUAACAAATT against Prpf3, the z-score was -0.749.
Regarding GCAUGCCUAAAUUUGGGACTT against Fyb, the z-score is 0.805.
As for CCACUGUGCUCAAUUUGCATT against Slc9a2, the z-score is -0.372.
To CCAUAUCAGGCAUAGCAGUTT against Nthl1 belongs -0.772; to GGUGAACGAUGUCAACUUUTT against Dvl1, -0.545; to GGAUGAGAACAGCAACCAGTT against Bcl7b, -2.22 (active).
On to GGCCUCAGUUGGACUUGAATT against Scn10a, for which the z-score was -0.352.
Regarding GGGAGAGUCUUGGCAACUUTT against Btbd17, the z-score was -2.12 (active).
For GGAACUGUGUGACUACUUUTT against Necab2, the z-score was 0.18.
Take GCUUCUUCUGUGAACUUCCTT against Olfr854: the z-score was -0.939.
GGUGGUCUACAGAAAAUUCTT against Ncf1: the z-score is -0.908.
For the sequence GGUCUAUGAGAUGUUUUCUTT against Cyp2a4, the z-score is 2.78 (active).
In the case of GCAGAAUAGCUGAUGACAGTT against Galnt15, the z-score was -0.155.
With GGAAAACAGCUUUGAUUGGTT against Tmem232, the z-score was 0.868.
To UGUGCCCUAUAGAACCUGUTT against Krtap13-1 belongs 0.394.
To GGUUCUGAACACAUUUCCATT against Cyp2d13 belongs -1.07; to GGAAUAUCACCAAACCAAATT against 2310057J18Rik, -1.08; to GGCAACUGCCUUUACCAUATT against Tceanc2, 1.67.
As for GGGAGGGAUGCAGUAAAUGTT against Acaa1a, the z-score was -0.337.
As for GGCUAAUGUAUCGUCUGAGTT against Asb16, the z-score was 3.06 (active).
On to GCUAAGUUGGAAUUUCCACTT against Chtop, for which the z-score is 2.05 (active).
Regarding CCAUUUGAUGACAGUAAUATT against Olfr178, the z-score was 1.03.
Regarding CCAUCAGUUUCAUUAUUGGTT against Fpr-rs6, the z-score was -0.605.
Consider GGUGUUGAGAAGAAAAAUATT against Spz1, for which the z-score is 1.68.
With GCUAUAAUUUGACAGUUAGTT against Lrba, the z-score was 0.0367.
In the case of AACUCCCUCCCUGUUGUAGTT against A4galt, the z-score is -0.361.
Consider CGUAUCAACAUCUCAGAAGTT against Pcbp2, for which the z-score is -0.632.
CCGAAGUCAAUGAAGCUCUTT against Gcsh: the z-score was -2.13 (active).
For the sequence GGGAGAAAAUUGGCUUAGATT against Dclre1b, the z-score was 0.424.
To “GCUGCAUCGAAAAACUCAGTT against Mycbp2” belongs -0.564; to GGACAUUGCAUUGCUCAUGTT against Sec1, -0.526; to “GCUGAAGGCGACAAUGGAUTT against Ak2”, -0.0901.
To GCAAGGAAAAUCUAUACCGTT against Rgs2 belongs -0.954.
Regarding GGGACAACAUGGAUUCAAGTT against Sult1c2, the z-score is 0.685.
GGUAACGAUGCUGGAAUUCTT against Sdcbp: the z-score is 4.37 (active).
Consider GGAGUUCCAGCAGCUCUAUTT against Vsnl1, for which the z-score was 0.741.
GCAAGCAUGCUCAUAAAGATT against Cast: the z-score was -0.142.
As to GCUCAGUAAUCGCUGUCUATT against Olfr91, the z-score is -0.62.
Take GGAGAGAAUCAGAGAGAACTT against Akr1c18: the z-score is 0.276.
Next, GGCAGUGGUUAAAGGUUCCTT against Lrp6: 2.27 (active); GGGCAUUUUAACCAAAUGATT against Marchf11: 0.544.
As to CCACUGUGUGACAUUAAAGTT against Metap2, the z-score was -0.799.
To CCACCUUUCGUGCAUUAUCTT against Coro6 belongs 1.32.
As for CCGAGUAUAUCUAUAAUAGTT against Ear14, the z-score is -0.607.
With GGAUCAUCAAGAUAUAGAUTT against Trpm7, the z-score was 2.44 (active).
Next, GCACAACCAUAAUUCCAAATT against Olfr828: -0.343; GCCCGGAAUAUAUAGCCCUTT against Hdac10: -0.706.
